The source of these data is PMC10726135, “HNF4α isoforms regulate the circadian balance between carbohydrate and lipid metabolism in the liver”.

In all, about 18,000 sequences were measured (“log2 normalized intensity”: median about 0.36, highest 2% from about 7.3 on). Shown is part of a subset that was picked to be rich in the highest values.

In the experiment the target is T1, HNF4alpha8 (COS-7 nuclear extract) (Homo sapiens, UniProt P41235-5 1-452).
T1 sequence: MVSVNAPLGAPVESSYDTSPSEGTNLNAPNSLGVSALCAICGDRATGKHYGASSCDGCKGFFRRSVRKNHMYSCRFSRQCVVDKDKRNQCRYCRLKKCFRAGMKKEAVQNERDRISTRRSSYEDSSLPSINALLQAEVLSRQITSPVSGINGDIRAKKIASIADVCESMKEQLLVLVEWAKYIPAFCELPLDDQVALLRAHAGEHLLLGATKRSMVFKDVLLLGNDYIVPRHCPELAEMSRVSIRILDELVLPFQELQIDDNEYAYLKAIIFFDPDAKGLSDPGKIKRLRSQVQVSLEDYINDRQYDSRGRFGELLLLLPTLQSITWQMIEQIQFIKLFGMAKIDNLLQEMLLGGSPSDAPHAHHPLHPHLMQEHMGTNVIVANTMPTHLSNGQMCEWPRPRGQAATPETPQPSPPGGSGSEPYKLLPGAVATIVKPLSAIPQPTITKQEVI
Description: protein-binding microarray; COS-7 nuclear extract on double-stranded Agilent 4x180k PBM; binding buffer, salt, pH and temperature not given in the material; high values mean tight binding. The settings on record: chain copies: 2; label: 3' end of strand 1 on the slide; dsDNA, one strand shown. The method, boiled down: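 Nuclear extracts came from COS-7 cells transiently transfected by CaPO4 with a human HNF4α isoform expression vector. They were applied to a custom Agilent SurePrint G3 4x180k array of ~60-nt oligonucleotides, made double-stranded, with ~44,000 test sequences spotted in quadruplicate. Bound HNF4α was imaged at 2-µm resolution on an Agilent G2565CA scanner. Binding signal was taken as background-corrected, normalized gProcessedSignal from Agilent software.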
For “TGCACTTTGCCCTCTCTTCAGCACCTTTTAGCCTAGGGAGATTAGAGTATCGGTCGA”, the binding signal was 5.26 log2 normalized intensity.

In the case of “TTACTGGGGCCCATTGTATGAGGGTGAAGTGCCTAGGGAGATTAGAGTATCGGTCGA”, the binding signal was 0.972 log2 normalized intensity.

With “ACTTTGGAACTCAGTTAATGTACAGAGTATGCCTAGGGAGATTAGAGTATCGGTCGA”, the binding signal worked out at 0.96 log2 normalized intensity.

Regarding “CGCTCTGAGTGACCTTTCACCCGCGCCCAGGCCTAGGGAGATTAGAGTATCGGTCGA”, the binding signal worked out at 6.45 log2 normalized intensity.

With “GTCCACACATTCCTAGACCTTTGACCTTTAGCCTAGGGAGATTAGAGTATCGGTCGA”, the binding signal is 8.88 log2 normalized intensity.

On to “GCTCCTGTTCCTTTGTTACACTGGCTGCCCGCCTAGGGAGATTAGAGTATCGGTCGA”, for which the binding signal was 2.08 log2 normalized intensity.

“CCGGACATGGAGAGGTGAGACACGTGTGCCGCCTAGGGAGATTAGAGTATCGGTCGA”: the binding signal came to -0.118 log2 normalized intensity.

Consider “TTCCCCTCCCTTCCACCTTTGCCCTCCAAAGCCTAGGGAGATTAGAGTATCGGTCGA”, for which the binding signal turned out to be 6.42 log2 normalized intensity.

Consider “TGACCTTTGCTCCAGTTCCCAATAATTTCCGCCTAGGGAGATTAGAGTATCGGTCGA”, for which the binding signal was 5.13 log2 normalized intensity.

“GTATTAACATGTAAATATGACCTTTGCTTTGCCTAGGGAGATTAGAGTATCGGTCGA”: the binding signal is 7.1 log2 normalized intensity.

As to “TCTTTGCACTTGATGTTCCCCCTCCCTGGAGCCTAGGGAGATTAGAGTATCGGTCGA”, the binding signal was 4.84 log2 normalized intensity.

Regarding “TCAGACAAGTTGCAGGGATGGACTTTAATCGCCTAGGGAGATTAGAGTATCGGTCGA”, the binding signal amounted to 7.17 log2 normalized intensity.

As for “GCTGGGTCAAAGTGTATGCATATTTTAAGTGCCTAGGGAGATTAGAGTATCGGTCGA”, the binding signal was 2.27 log2 normalized intensity.

For “GCATTAACATCAACATGGACTTTGAGTCATGCCTAGGGAGATTAGAGTATCGGTCGA”, the binding signal worked out at 6.9 log2 normalized intensity.

Regarding “TTGACCTTCGAACCCTTGCCATTTACATCAGCCTAGGGAGATTAGAGTATCGGTCGA”, the binding signal was 6.21 log2 normalized intensity.

Take “GAGCAAAGGGCATGGAGGATTTAGATAACAGCCTAGGGAGATTAGAGTATCGGTCGA”: the binding signal was 0.728 log2 normalized intensity.

In the case of “TGTGGGTAATTAATCTGATCGCCCTCCCCCGCCTAGGGAGATTAGAGTATCGGTCGA”, the binding signal was found to be 5.29 log2 normalized intensity.

On to “TATTTGGATAATGTGCCCTTTGTACCTGGGGCCTAGGGAGATTAGAGTATCGGTCGA”, for which the binding signal stood at 7.72 log2 normalized intensity.

In the case of “TGGTGCCCTCTGAGTGTTTGACCTTTCACCGCCTAGGGAGATTAGAGTATCGGTCGA”, the binding signal amounted to 8.17 log2 normalized intensity.

Consider “AGCAATCATATATGCATTTGTCTCAGGTGGGCCTAGGGAGATTAGAGTATCGGTCGA”, for which the binding signal turned out to be 1.26 log2 normalized intensity.

Turning to “TCATTTCTGCTTGCAACCAAAGGAGTCCTGGCCTAGGGAGATTAGAGTATCGGTCGA”, the binding signal was -0.447 log2 normalized intensity.

With “CGCCGGGCGCCGCTCTGAGTGACCTTTCACGCCTAGGGAGATTAGAGTATCGGTCGA”, the binding signal was 5.71 log2 normalized intensity.

For the sequence “AGGGGCTATTTCTGACCTTTGCACCAGAGAGCCTAGGGAGATTAGAGTATCGGTCGA”, the binding signal came to 7.69 log2 normalized intensity.

Consider “CATCTTTGAAGAGCACAGGGTCAGCAGATCGCCTAGGGAGATTAGAGTATCGGTCGA”, for which the binding signal worked out at 1.59 log2 normalized intensity.

For the sequence “ATGGGACCTTTGCCCTTCTTGTTAACCTCCGCCTAGGGAGATTAGAGTATCGGTCGA”, the binding signal was 4.54 log2 normalized intensity.

On to “TTTGAAGGTTAAAGTCCATTTTTGAGGACCGCCTAGGGAGATTAGAGTATCGGTCGA”, for which the binding signal stood at 6.47 log2 normalized intensity.
